What was measured:
[1] = molecular target: CDK3/Cyclin E (Homo sapiens) (UniProt P24864+Q00526); settings: at 1 µM;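 further: each figure is a mean percent inhibition of the CDK3/cyclin E complex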
[2] = molecular target: Cyclin-dependent kinase 4 (Homo sapiens) (UniProt P11802); settings: at 0.1 µM
[3] = molecular target: Cyclin-dependent kinase 4 (Homo sapiens) (UniProt P11802); settings: at 1 µM
[4] = molecular target: Cyclin-dependent kinase 5 (Homo sapiens) (UniProt Q00535); settings: at 0.1 µM
[5] = molecular target: Cyclin-dependent kinase 5 (Homo sapiens) (UniProt Q00535); settings: at 1 µM
[6] = molecular target: Cyclin-dependent kinase 6 (Homo sapiens) (UniProt Q00534); settings: at 0.1 µM
[7] = molecular target: Cyclin-dependent kinase 6 (Homo sapiens) (UniProt Q00534); settings: at 1 µM
[8] = molecular target: Dual specificity protein kinase CLK2 (Homo sapiens) (UniProt P49760); settings: at 0.1 µM
[9] = molecular target: Dual specificity protein kinase CLK2 (Homo sapiens) (UniProt P49760); settings: at 1 µM
[10] = molecular target: Dual specificity protein kinase CLK3 (Homo sapiens) (UniProt P49761); settings: at 0.1 µM
[11] = molecular target: Dual specificity protein kinase CLK3 (Homo sapiens) (UniProt P49761); settings: at 1 µM
[12] = molecular target: Dual specificity tyrosine-phosphorylation-regulated kinase 1A (Homo sapiens) (UniProt Q13627); settings: at 0.1 µM
[13] = molecular target: Dual specificity tyrosine-phosphorylation-regulated kinase 1A (Homo sapiens) (UniProt Q13627); settings: at 1 µM
[14] = molecular target: Dual specificity tyrosine-phosphorylation-regulated kinase 1B (Homo sapiens) (UniProt Q9Y463); settings: at 0.1 µM
[15] = molecular target: Dual specificity tyrosine-phosphorylation-regulated kinase 1B (Homo sapiens) (UniProt Q9Y463); settings: at 1 µM
[16] = molecular target: T1, Dual specificity tyrosine-phosphorylation-regulated kinase 2 (Homo sapiens) (UniProt Q92630); settings: at 0.1 µM
T1 sequence (whole entry): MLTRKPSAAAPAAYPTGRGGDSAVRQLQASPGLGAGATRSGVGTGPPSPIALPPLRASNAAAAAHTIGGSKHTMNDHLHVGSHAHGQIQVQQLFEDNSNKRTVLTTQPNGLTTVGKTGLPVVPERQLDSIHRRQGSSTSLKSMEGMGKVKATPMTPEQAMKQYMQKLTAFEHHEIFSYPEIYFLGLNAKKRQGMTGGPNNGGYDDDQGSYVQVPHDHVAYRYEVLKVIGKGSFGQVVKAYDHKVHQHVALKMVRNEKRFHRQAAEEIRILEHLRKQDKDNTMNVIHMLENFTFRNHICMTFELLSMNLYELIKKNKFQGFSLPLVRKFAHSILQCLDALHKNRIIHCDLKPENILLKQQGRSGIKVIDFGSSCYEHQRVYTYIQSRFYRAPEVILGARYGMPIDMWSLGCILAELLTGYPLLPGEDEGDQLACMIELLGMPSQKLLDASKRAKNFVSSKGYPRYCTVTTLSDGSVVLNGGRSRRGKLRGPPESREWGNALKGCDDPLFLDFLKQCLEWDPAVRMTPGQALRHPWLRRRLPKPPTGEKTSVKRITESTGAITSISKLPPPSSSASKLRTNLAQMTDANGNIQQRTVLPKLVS

[17] = molecular target: T1, Dual specificity tyrosine-phosphorylation-regulated kinase 2 (Homo sapiens); settings: at 1 µM
[18] = molecular target: Glycogen synthase kinase-3 alpha (Homo sapiens) (UniProt P49840); settings: at 0.1 µM
[19] = molecular target: Glycogen synthase kinase-3 alpha (Homo sapiens) (UniProt P49840); settings: at 1 µM
[20] = molecular target: Glycogen synthase kinase-3 beta (Homo sapiens) (UniProt P49841); settings: at 0.1 µM;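 further: values are mean percent inhibition of GSK3B activity, from the GSK Published Kinase Inhibitor Set (PKIS) screening dataset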
Chain of Glycogen synthase kinase-3 beta (Homo sapiens) (P49841 whole entry, looked up): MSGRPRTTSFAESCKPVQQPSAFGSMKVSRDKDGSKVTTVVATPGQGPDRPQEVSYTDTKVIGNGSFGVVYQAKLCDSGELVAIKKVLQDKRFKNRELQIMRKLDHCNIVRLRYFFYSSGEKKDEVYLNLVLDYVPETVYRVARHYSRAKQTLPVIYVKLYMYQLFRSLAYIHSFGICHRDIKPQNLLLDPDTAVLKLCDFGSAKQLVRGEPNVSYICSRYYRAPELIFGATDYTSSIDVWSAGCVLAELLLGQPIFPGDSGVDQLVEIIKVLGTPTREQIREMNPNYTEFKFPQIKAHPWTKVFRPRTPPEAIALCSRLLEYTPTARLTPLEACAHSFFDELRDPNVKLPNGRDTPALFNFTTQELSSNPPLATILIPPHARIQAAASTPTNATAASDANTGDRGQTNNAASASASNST

Chain of CDK3/Cyclin E (Homo sapiens) (P24864 whole entry, looked up): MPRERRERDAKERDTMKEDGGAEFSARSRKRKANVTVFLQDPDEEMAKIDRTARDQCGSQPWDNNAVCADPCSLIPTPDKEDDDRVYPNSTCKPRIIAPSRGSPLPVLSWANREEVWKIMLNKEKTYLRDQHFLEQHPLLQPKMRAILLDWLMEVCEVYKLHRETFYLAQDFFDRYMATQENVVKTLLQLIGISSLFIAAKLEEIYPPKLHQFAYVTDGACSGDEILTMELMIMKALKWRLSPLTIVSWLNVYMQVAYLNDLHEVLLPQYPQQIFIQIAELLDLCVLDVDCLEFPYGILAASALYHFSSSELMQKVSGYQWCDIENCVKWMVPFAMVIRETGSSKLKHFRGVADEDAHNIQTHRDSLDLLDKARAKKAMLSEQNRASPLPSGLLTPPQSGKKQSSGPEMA
Chain of CDK3/Cyclin E (Homo sapiens) (Q00526 whole entry, looked up): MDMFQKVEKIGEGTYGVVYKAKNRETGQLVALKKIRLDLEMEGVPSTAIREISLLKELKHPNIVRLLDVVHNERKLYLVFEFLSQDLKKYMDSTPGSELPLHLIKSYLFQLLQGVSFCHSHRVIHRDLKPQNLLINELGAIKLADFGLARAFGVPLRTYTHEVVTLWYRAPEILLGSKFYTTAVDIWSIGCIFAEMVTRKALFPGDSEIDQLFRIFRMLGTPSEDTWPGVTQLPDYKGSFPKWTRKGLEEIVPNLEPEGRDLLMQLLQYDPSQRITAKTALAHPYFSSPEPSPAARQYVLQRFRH
Chain of Cyclin-dependent kinase 4 (Homo sapiens) (P11802 whole entry): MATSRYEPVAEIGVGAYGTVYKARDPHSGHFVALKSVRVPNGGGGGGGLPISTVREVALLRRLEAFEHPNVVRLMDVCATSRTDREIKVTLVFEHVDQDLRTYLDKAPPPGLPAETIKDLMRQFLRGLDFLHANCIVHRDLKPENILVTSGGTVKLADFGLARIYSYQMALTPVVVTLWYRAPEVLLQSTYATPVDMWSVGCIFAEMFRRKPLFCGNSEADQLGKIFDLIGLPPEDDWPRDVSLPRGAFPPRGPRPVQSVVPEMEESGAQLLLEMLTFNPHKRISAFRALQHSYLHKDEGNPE
Chain of Dual specificity protein kinase CLK2 (Homo sapiens) (P49760 whole entry, looked up): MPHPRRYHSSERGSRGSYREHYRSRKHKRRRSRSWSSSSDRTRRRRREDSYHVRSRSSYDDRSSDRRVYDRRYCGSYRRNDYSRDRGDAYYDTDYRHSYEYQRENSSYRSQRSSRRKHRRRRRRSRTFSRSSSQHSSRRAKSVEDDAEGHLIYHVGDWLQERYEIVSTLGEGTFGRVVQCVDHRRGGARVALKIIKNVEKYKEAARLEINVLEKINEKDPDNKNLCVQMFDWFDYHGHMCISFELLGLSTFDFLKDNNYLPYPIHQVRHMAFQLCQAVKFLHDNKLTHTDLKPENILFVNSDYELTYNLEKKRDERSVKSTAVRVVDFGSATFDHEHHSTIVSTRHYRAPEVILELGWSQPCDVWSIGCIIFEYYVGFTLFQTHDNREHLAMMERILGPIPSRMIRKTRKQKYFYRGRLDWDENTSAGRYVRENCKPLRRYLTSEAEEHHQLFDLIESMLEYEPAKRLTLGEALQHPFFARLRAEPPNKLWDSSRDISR
Chain of Dual specificity tyrosine-phosphorylation-regulated kinase 1B (Homo sapiens) (Q9Y463 whole entry, looked up): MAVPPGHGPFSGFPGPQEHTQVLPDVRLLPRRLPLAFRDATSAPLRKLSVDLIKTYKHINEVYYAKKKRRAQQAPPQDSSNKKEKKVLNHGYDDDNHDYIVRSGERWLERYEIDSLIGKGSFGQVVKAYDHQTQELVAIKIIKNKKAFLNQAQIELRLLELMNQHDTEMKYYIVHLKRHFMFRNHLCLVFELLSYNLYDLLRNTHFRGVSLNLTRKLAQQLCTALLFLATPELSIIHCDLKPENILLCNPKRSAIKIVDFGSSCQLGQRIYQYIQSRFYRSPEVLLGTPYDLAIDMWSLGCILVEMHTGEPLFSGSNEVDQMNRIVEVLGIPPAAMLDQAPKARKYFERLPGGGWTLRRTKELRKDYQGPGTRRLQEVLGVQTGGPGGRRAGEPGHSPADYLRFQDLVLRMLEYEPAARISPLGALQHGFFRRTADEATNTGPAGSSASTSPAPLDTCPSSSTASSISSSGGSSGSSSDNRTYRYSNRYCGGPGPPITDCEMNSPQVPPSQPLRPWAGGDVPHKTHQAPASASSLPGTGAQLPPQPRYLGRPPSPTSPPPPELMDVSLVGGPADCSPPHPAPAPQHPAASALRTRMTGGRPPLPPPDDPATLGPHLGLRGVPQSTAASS
Chain of Glycogen synthase kinase-3 alpha (Homo sapiens) (P49840 2-483 limits assumed): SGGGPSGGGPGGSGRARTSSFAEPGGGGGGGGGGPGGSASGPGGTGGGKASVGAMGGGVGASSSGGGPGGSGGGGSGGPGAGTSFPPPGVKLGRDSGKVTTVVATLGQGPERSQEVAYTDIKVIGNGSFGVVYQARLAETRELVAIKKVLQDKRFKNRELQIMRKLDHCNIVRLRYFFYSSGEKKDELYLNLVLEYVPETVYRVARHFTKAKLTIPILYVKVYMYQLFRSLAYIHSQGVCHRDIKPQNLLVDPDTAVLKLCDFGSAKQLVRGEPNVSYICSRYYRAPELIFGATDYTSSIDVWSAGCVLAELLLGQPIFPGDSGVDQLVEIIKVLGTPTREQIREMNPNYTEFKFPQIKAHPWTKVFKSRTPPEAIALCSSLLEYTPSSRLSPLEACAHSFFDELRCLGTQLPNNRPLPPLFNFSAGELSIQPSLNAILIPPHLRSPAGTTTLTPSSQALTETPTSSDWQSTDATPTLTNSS
Chain of Dual specificity protein kinase CLK3 (Homo sapiens) (P49761 whole entry, looked up): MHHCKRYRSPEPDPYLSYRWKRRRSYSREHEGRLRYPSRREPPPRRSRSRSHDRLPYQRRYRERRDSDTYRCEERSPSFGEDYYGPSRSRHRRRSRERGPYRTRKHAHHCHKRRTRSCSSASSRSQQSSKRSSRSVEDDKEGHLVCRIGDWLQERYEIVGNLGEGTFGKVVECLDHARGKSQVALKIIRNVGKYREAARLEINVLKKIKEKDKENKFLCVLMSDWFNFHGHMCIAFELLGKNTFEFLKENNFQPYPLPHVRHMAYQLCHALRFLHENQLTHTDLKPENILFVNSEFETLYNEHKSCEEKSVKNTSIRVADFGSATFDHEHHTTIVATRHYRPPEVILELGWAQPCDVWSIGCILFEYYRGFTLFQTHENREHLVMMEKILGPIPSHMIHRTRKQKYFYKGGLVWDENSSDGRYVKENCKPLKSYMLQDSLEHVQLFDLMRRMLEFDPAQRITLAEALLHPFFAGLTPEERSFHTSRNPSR
Chain of Cyclin-dependent kinase 5 (Homo sapiens) (Q00535 whole entry, looked up): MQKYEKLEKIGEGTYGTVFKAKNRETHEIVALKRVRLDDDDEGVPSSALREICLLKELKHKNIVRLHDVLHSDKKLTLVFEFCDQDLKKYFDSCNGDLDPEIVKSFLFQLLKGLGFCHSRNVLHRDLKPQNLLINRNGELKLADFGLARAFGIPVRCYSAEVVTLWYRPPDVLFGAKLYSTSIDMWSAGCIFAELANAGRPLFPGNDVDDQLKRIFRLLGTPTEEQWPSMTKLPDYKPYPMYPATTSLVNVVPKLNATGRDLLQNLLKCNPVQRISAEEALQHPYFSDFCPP
Chain of Cyclin-dependent kinase 6 (Homo sapiens) (Q00534 whole entry): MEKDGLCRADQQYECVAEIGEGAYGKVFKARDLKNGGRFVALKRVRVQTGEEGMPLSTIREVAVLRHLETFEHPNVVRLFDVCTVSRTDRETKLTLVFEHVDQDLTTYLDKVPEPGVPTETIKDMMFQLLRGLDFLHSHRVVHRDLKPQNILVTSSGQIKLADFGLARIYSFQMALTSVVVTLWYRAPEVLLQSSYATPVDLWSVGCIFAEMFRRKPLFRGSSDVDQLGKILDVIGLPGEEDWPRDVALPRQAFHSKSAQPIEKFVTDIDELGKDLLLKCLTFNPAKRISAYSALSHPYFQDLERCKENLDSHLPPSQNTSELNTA

O=C1Nc2ccc(C(=O)c3ccco3)cc2C1=Cc1cc(Cl)c(O)c(Cl)c1
inhibition [1]: -0.28%
inhibition [2]: 3.32%
inhibition [3]: 7.07%
inhibition [4]: 1.97%
inhibition [5]: 6.39%
inhibition [6]: 3.35%
inhibition [7]: 7.37%
inhibition [8]: 64.6%
inhibition [9]: 95.7%
inhibition [10]: 22.3%
inhibition [11]: 63.8%
inhibition [12]: 40.5%
inhibition [13]: 78.3%
inhibition [14]: 47.4%
inhibition [15]: 81.5%
inhibition [16]: 3.34%
inhibition [17]: 13.4%
inhibition [18]: 24.5%
inhibition [19]: 70.1%
inhibition [20]: 31.1%

Cn1cc(C=C2C(=O)Nc3cccnc32)c2ccccc21
inhibition [1]: 3.36%
inhibition [2]: 4.89%
inhibition [3]: 11%
inhibition [4]: 5.57%
inhibition [5]: 7.28%
inhibition [6]: 1.04%
inhibition [7]: 8.56%
inhibition [8]: 3.28%
inhibition [9]: 13.7%
inhibition [10]: 0.62%
inhibition [11]: -1.26%
inhibition [12]: 2.68%
inhibition [13]: 10.6%
inhibition [14]: 0.78%
inhibition [15]: 4.49%
inhibition [16]: 2.52%
inhibition [17]: 4.08%
inhibition [18]: 4.33%
inhibition [19]: 12.2%
inhibition [20]: 3.54%

CC(=O)Nc1cccc(C#Cc2cncnc2Nc2ccc(OCc3cccc(F)c3)c(Cl)c2)n1
inhibition [1]: -0.89%
inhibition [2]: -1.95%
inhibition [3]: -1.42%
inhibition [4]: 0.24%
inhibition [5]: 1.19%
inhibition [6]: -1.85%
inhibition [8]: 0.62%
inhibition [9]: 0.84%
inhibition [10]: -0.78%
inhibition [11]: -0.85%
inhibition [12]: -0.63%
inhibition [13]: -0.35%
inhibition [14]: 1.51%
inhibition [15]: 2.18%
inhibition [16]: -0.79%
inhibition [17]: -0.95%
inhibition [18]: 0.36%
inhibition [19]: 1.39%
inhibition [20]: 1.37%

NCc1ccc(-c2nc(-c3ccc(Cl)c(O)c3)c(-c3ccncc3)[nH]2)cc1
inhibition [1]: -2.19%
inhibition [2]: 1.89%
inhibition [3]: 3.19%
inhibition [4]: 1.65%
inhibition [5]: 3.47%
inhibition [6]: -3.35%
inhibition [7]: 1.53%
inhibition [8]: 2.01%
inhibition [9]: 0.72%
inhibition [10]: 0.63%
inhibition [11]: 3.14%
inhibition [12]: 3.51%
inhibition [13]: 3.85%
inhibition [14]: 4.36%
inhibition [15]: 3.42%
inhibition [16]: 0.33%
inhibition [17]: 0.81%
inhibition [18]: 4.59%
inhibition [19]: 32.5%
inhibition [20]: 16.9%

CN(C)c1cc2c(Nc3ccc4nc(Cc5ccccc5)[nH]c4c3)ncnc2cn1
inhibition [1]: -2.11%
inhibition [2]: 3.33%
inhibition [3]: 3.46%
inhibition [4]: 1.02%
inhibition [5]: 1.2%
inhibition [6]: 1.12%
inhibition [7]: 3.91%
inhibition [8]: 2.08%
inhibition [9]: 1.7%
inhibition [10]: 2.14%
inhibition [11]: 3%
inhibition [12]: 4.46%
inhibition [13]: 6.18%
inhibition [14]: 1.66%
inhibition [15]: 2.67%
inhibition [16]: 3.79%
inhibition [17]: 5.25%
inhibition [18]: 2.41%
inhibition [19]: 4.97%
inhibition [20]: 1.6%

c1cnn2ncc(-c3ccnc(Nc4ccc5c(c4)OCCO5)n3)c2c1
inhibition [1]: 85.6%
inhibition [2]: 51.9%
inhibition [3]: 85.7%
inhibition [4]: 57.4%
inhibition [5]: 90.4%
inhibition [6]: 46.5%
inhibition [7]: 85%
inhibition [8]: 90.1%
inhibition [9]: 97.6%
inhibition [10]: 12.6%
inhibition [11]: 52%
inhibition [12]: 79.6%
inhibition [13]: 87.6%
inhibition [14]: 80.6%
inhibition [15]: 88.9%
inhibition [16]: 10.7%
inhibition [17]: 50.8%
inhibition [18]: 75.6%
inhibition [19]: 92.5%
inhibition [20]: 74.4%

Cc1ccc(C(=O)NC2CCCCC2)cc1-c1ccc(C(=O)NCC2CC2)cc1
inhibition [1]: 0.7%
inhibition [2]: 2.37%
inhibition [3]: 2.51%
inhibition [4]: 1.19%
inhibition [5]: 1.18%
inhibition [6]: 3.79%
inhibition [7]: 0.76%
inhibition [8]: 2.01%
inhibition [9]: 2.19%
inhibition [10]: 0.94%
inhibition [11]: 1.19%
inhibition [12]: 0.7%
inhibition [13]: -0.59%
inhibition [14]: 0.96%
inhibition [15]: 0.46%
inhibition [16]: 1.77%
inhibition [17]: 1.81%
inhibition [18]: 1.78%
inhibition [19]: 1.84%
inhibition [20]: 1.78%

CS(=O)(=O)CCNCc1ccc(-c2ccc3ncnc(Nc4ccc(OCc5cccc(F)c5)c(C(F)(F)F)c4)c3c2)o1
inhibition [1]: -2.95%
inhibition [2]: 2.52%
inhibition [3]: 2.44%
inhibition [4]: 0.38%
inhibition [5]: 0.07%
inhibition [7]: -2.6%
inhibition [8]: 0.58%
inhibition [9]: 0.13%
inhibition [10]: 1.49%
inhibition [11]: 0.98%
inhibition [12]: 2.19%
inhibition [13]: 1.7%
inhibition [14]: -1.48%
inhibition [15]: -1.44%
inhibition [16]: 2.83%
inhibition [17]: 3.42%
inhibition [18]: 1.48%
inhibition [19]: 0.2%
inhibition [20]: 0.25%

CCn1c(-c2nonc2N)nc2ccncc21
inhibition [1]: -0.78%
inhibition [2]: 1.15%
inhibition [3]: 3.35%
inhibition [4]: 0.45%
inhibition [5]: 1.71%
inhibition [7]: -1.56%
inhibition [8]: 3.93%
inhibition [9]: 3.92%
inhibition [10]: -0.93%
inhibition [11]: 0.52%
inhibition [12]: 0.1%
inhibition [13]: 2.88%
inhibition [14]: -0.02%
inhibition [15]: 0.71%
inhibition [16]: 1.94%
inhibition [17]: 2.17%
inhibition [18]: 0.52%
inhibition [19]: 7.82%
inhibition [20]: 0.08%

CS(=O)(=O)Nc1ccc(N/C=C2\C(=O)Nc3ccccc32)cc1
inhibition [1]: 17.4%
inhibition [2]: 1.6%
inhibition [3]: 15%
inhibition [4]: 6.34%
inhibition [5]: 39.8%
inhibition [6]: 12.9%
inhibition [7]: 59.4%
inhibition [8]: -0.68%
inhibition [9]: 3.62%
inhibition [10]: 0.94%
inhibition [11]: 1.06%
inhibition [12]: 0.92%
inhibition [13]: 10.4%
inhibition [14]: 3.56%
inhibition [15]: 13.9%
inhibition [16]: -1.66%
inhibition [17]: -0.97%
inhibition [18]: 7.94%
inhibition [19]: 19.6%
inhibition [20]: 6.71%

COc1ccc(-c2coc3ncnc(N)c23)cc1
inhibition [1]: 0.08%
inhibition [2]: 4.16%
inhibition [3]: 5.78%
inhibition [4]: 2.66%
inhibition [5]: 3.84%
inhibition [7]: 3.88%
inhibition [8]: 3.15%
inhibition [9]: 3.42%
inhibition [10]: 1.07%
inhibition [11]: 1.54%
inhibition [12]: 3.61%
inhibition [13]: 19.2%
inhibition [14]: -0.37%
inhibition [15]: 5.22%
inhibition [16]: 3.83%
inhibition [17]: 4.61%
inhibition [18]: 2.73%
inhibition [19]: 3.86%
inhibition [20]: 0.71%

CCCN1CCC=C(c2ccc(Nc3nc(Nc4ccccc4C(N)=O)c4cc[nH]c4n3)c(C)c2)C1
inhibition [1]: 4.3%
inhibition [2]: 4.35%
inhibition [3]: 10.9%
inhibition [4]: 1.88%
inhibition [5]: 9.85%
inhibition [6]: 0.69%
inhibition [7]: 5.64%
inhibition [8]: 38.2%
inhibition [9]: 88.9%
inhibition [10]: -0.17%
inhibition [11]: 6.97%
inhibition [12]: 56.2%
inhibition [13]: 92.3%
inhibition [14]: 39.5%
inhibition [15]: 71.1%
inhibition [16]: 8.53%
inhibition [17]: 44.2%
inhibition [18]: 5.89%
inhibition [19]: 28.1%
inhibition [20]: 3.05%

CNC(=O)c1cncc(/C=C/c2c(Cl)cccc2Cl)c1
inhibition [1]: -3.08%
inhibition [2]: 0.86%
inhibition [3]: 3.96%
inhibition [4]: -2.57%
inhibition [5]: -0.63%
inhibition [6]: -5.76%
inhibition [7]: -5.69%
inhibition [8]: 2.47%
inhibition [9]: 5.66%
inhibition [10]: -3.56%
inhibition [11]: -3.4%
inhibition [12]: -1.12%
inhibition [13]: -1.12%
inhibition [14]: -1.13%
inhibition [15]: 3.55%
inhibition [16]: 3.17%
inhibition [17]: 6.98%
inhibition [18]: -0.55%
inhibition [19]: 3.81%
inhibition [20]: -1.21%

COc1ccc2cc(-c3c(-c4ccncc4)nc(-c4ccc([S+](C)[O-])cc4)n3C)ccc2c1 (stereo unspecified)
inhibition [1]: -0.42%
inhibition [2]: 2.74%
inhibition [3]: 2.79%
inhibition [4]: 0.96%
inhibition [5]: 1.53%
inhibition [6]: -3.35%
inhibition [7]: -1.41%
inhibition [8]: 0.22%
inhibition [9]: 1.33%
inhibition [10]: 0.91%
inhibition [11]: 0.67%
inhibition [12]: 0.49%
inhibition [13]: 3.52%
inhibition [14]: -0.23%
inhibition [15]: 0.37%
inhibition [16]: 3.31%
inhibition [17]: 1.71%
inhibition [18]: 4.07%
inhibition [19]: 11.5%
inhibition [20]: 2.47%
